Here are results for 19 molecules from PubChem BioAssay.

Active and inactive are the calls of the source.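 Rule for the calls, unless noted: active = viability at or below 10% of carrier control in both of two separate runs; inconclusive = viability at or below 10% in only one of the two runs; inactive = the rest.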

A short description of test [1]: SK-BR-3 cell growth inhibitors, pilot screen, 24 h, human (AID 572).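 Note: compound exposure lasted between 18 and 24 h rather than exactly 24 h; 100% = carrier-treated control wells.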 The settings on record: SK-BR-3 viability, CellTiter-Glo luminescence, at 10 µM, stronger effect = lower value.
Test [2] is described as follows: HUVEC growth inhibition – cell-based, human, primary screen (AID 575;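 active = viability at or below 30% in both replicate assays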;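 note: 100% = median of untreated cell wells with 0.1% DMSO on each plate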). The settings on record: HUVEC proliferation, CellTiter-Glo luminescence, 72 h; at 10 µM; stronger effect = lower value. On the technique in general: In ATP-based viability assays light output follows the ATP content of the culture.
Test [3] in a line: reversal of MRP1-mediated doxorubicin resistance, pilot screen, H69AR cells, doxorubicin co-treatment (AID 601;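 active = viability loss from added drug above about 55%, and viability with drug at most 40%, in both replicates, limit read from the data, passing the limit was not always enough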). The settings on record: CellTiter-Glo, 72 h, at 10 µM; for differential viability (reversal): stronger effect = higher value.
Test [4] can be described thus: 384-well plate pilot, post-Golgi transport modulator project, inhibition of yeast transport mutant growth (AID 636; in the data active = inhibition above about 31%). The settings on record: absorbance 615 nm, about 18 h, stronger effect = higher value.
Test [5] in a line: growth suppression of yeast trafficking mutant, preliminary HTS, modulators of trafficking downstream of Golgi apparatus project, 1536-format plate, OD 615 nm (AID 637; in the data active = inhibition above about 30%). The settings on record: yeast transport mutant growth, absorbance 615 nm, 18 h; stronger effect = higher value.
The nature of test [6]: growth inhibitors of H69AR lung tumor, primary screen, human, duplicate replicates (AID 580;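 active = viability at or under a set limit in both replicates, limit being median viability minus 3 SD, cut at about 48% in these data, passing the limit was not always enough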;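 note: 100% = mean luminescence of untreated wells and 0% = no signal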). The settings on record: H69AR lung tumor cells viability, ATP luminescence, 72 h; at 10 µM; stronger effect = lower value.
The mark [7] stands for this setting: H69AR cells + 2 uM doxorubicin, measured here: viability with 2 uM doxorubicin, stronger effect = lower value.
Where [8] appears, read: H69AR cells, compound alone cytotoxicity.

One may read the viability as a read-out of living cells in per cent, often relative to untreated cells. As usually defined, the inhibition is the change of the read-out against control, counted positive when it falls. As for `Cc1[nH]nc2c1C1(C(=O)N(Cc3ccc(Cl)cc3)c3ccccc31)C(C#N)=C(N)O2` (stereo unspecified), the viability in test [1] was 94% (inactive); in test [2] it was 90% (inactive); in test [3] (setting [7]), 92%; in test [3] (setting [8]), 52.2%. The differential viability (reversal) in test [3] (H69AR cells + 2 uM doxorubicin) is -39.8% (inactive). In addition, the inhibition in test [4] is -4.32% (inactive); in test [5], 0.18% (inactive).
With `Cc1ccc(Cn2c(=N)c(C(=O)NCc3ccco3)cc3c(=O)n4ccccc4nc32)cc1`, the viability in test [1] was 78% (inactive); in test [2], 96.1% (inactive); in test [3] (setting [7]), 47.4%; in test [3] (setting [8]) it was 47.1%. Moreover, the differential viability (reversal) in test [3] (H69AR cells + 2 uM doxorubicin) is -0.275% (inactive). The inhibition in test [4] is -5.81% (inactive); in test [5], -4.36% (inactive).
Take `O=C1NC2c3ccccc3C(=O)N2c2c1cnn2-c1ccccc1` (stereo unspecified): the viability in test [1] was 98% (inactive); in test [2], 80.3% (inactive); in test [3] (setting [7]) it was 86%; in test [3] (setting [8]), 50.6%. Also, the differential viability (reversal) in test [3] (H69AR cells + 2 uM doxorubicin) was -35.4% (inactive). The inhibition was 0.68% (inactive) in test [4] and 0.91% (inactive) in test [5].
Turning to `C/C=C(/C(=C/C)c1ccc(O)cc1)c1ccc(O)cc1`, the viability in test [1] is 123% (inactive); in test [2], 54.9% (inactive); in test [3] (setting [7]) it was 85.2%; in test [3] (setting [8]) it was 27.6%. Moreover, the differential viability (reversal) in test [3] (H69AR cells + 2 uM doxorubicin) was -57.5% (inactive). Further, the inhibition in test [4] was 0.65% (inactive); in test [5], 25% (inactive).
For the molecule `CCOC(=O)N1CCC(NC(=O)c2ccc3c(c2)sc2nc(-c4cccc(OC)c4)cn23)CC1`, the viability in test [1] is 80% (inactive); in test [2] it was 52% (inactive); in test [3] (setting [7]), 41.5%; in test [3] (setting [8]), 49.9%. Moreover, the differential viability (reversal) in test [3] (H69AR cells + 2 uM doxorubicin) was 8.43% (inactive). In addition, the inhibition in test [4] was -1.95% (inactive); in test [5], -0.98% (inactive).
In the case of `Cc1cc(-n2c(C)cc(C(=O)CSc3nnnn3-c3ccc(Cl)cc3)c2C)no1`, the viability in test [1] was 81.5% (inactive); in test [3] (setting [7]), 44.3%; in test [3] (setting [8]), 49.2%. Also, in test [3] (H69AR cells + 2 uM doxorubicin), the differential viability (reversal) is 4.86% (inactive). The values for the inhibition in test [4] and in test [5] were -3.73% (inactive) and -5.56% (inactive), respectively.
With `Cc1ccc(Cl)cc1N1CCN(C(=O)c2cn(C)c(=O)c3c2c2ccccc2n3C)CC1`, the viability is 94% (inactive) in test [1], 3.07% (active) in test [6], 31.8% in test [3] (setting [7]) and 3.07% in test [3] (setting [8]). Besides, the differential viability (reversal) in test [3] (H69AR cells + 2 uM doxorubicin) is -28.7% (inactive). In addition, the figures for the inhibition in test [4] and in test [5] were -1.73% (inactive) and 4.73% (inactive), respectively.
Consider `C(=C\c1ccccc1)/CN1CCN(C(c2ccccc2)c2ccccc2)CC1`, for which the viability in test [1] is 90% (inactive); in test [6], 71% (inactive); in test [3] (setting [7]), 73.7%; in test [3] (setting [8]), 71%. Further, the differential viability (reversal) in test [3] (H69AR cells + 2 uM doxorubicin) is -2.73% (inactive). In addition, the inhibition in test [4] was 1.43% (inactive); in test [5], -3% (inactive).
Turning to `CCc1oc2ccccc2c1C(=O)c1cc(Br)c(O)c(Br)c1`, the viability was 95% (inactive) in test [1], 79% (inactive) in test [6], 102% in test [3] (setting [7]) and 79% in test [3] (setting [8]). Moreover, the differential viability (reversal) in test [3] (H69AR cells + 2 uM doxorubicin) was -23.2% (inactive). In addition, the figures for the inhibition in test [4] and in test [5] were -0.52% (inactive) and 54.7% (active), respectively.
In the case of `O=S(=O)(c1cccc2cnccc12)N1CCCNCC1`, the viability was 140% (inactive) in test [1], 97.4% (inactive) in test [6], 95.5% in test [3] (setting [7]) and 97.4% in test [3] (setting [8]). Also, the differential viability (reversal) in test [3] (H69AR cells + 2 uM doxorubicin) was 1.83% (inactive). The results for the inhibition in test [4] and in test [5] were -2.08% (inactive) and 4.5% (inactive), respectively.
As to `COc1ccc(-n2cc(-c3ccccc3)c3c(N4CCN(CCO)CC4)ncnc32)cc1`, the viability is 100% (inactive) in test [1], 56.2% (inactive) in test [6], 45.7% in test [3] (setting [7]) and 56.2% in test [3] (setting [8]). Further, the differential viability (reversal) in test [3] (H69AR cells + 2 uM doxorubicin) was 10.5% (inactive). Besides, the inhibition is -6.13% (inactive) in test [4] and 0.48% (inactive) in test [5].
Take `CCCCC[C@H](O)/C=C/[C@H]1C=CC(=O)[C@@H]1C/C=C\CCCC(=O)O`: the viability is 111% (inactive) in test [1], 67.4% (inactive) in test [6], 57.6% in test [3] (setting [7]) and 67.4% in test [3] (setting [8]). In test [3] (H69AR cells + 2 uM doxorubicin), the differential viability (reversal) is 9.76% (inactive). For the same molecule, the inhibition is -2.99% (inactive) in test [4] and -0.5% (inactive) in test [5].
For the molecule `COc1ccccc1NC(=O)c1oc2ccccc2c1NC(=O)c1cc(OC)c(OC)c(OC)c1`, the viability is 56.5% (inactive) in test [1], 16.9% (active) in test [6], 35.3% in test [3] (setting [7]) and 16.9% in test [3] (setting [8]). Also, the differential viability (reversal) in test [3] (H69AR cells + 2 uM doxorubicin) is -18.4% (inactive). The inhibition in test [4] was -3.33% (inactive); in test [5] it was -2.1% (inactive).
Consider `CCC(=O)Oc1ccc(C(CC)C(CC)c2ccc(OC(=O)CC)cc2)cc1` (stereo unspecified), for which the viability in test [1] is 112% (inactive); in test [6], 85.8% (inactive); in test [3] (setting [7]) it was 102%; in test [3] (setting [8]), 85.8%. Moreover, in test [3] (H69AR cells + 2 uM doxorubicin), the differential viability (reversal) was -16.4% (inactive). The inhibition is -5.32% (inactive) in test [4] and -1.33% (inactive) in test [5].
For `COC(=O)c1ccccc1NC(=O)Cn1c(-c2nonc2N)nc2ccccc21`, the viability in test [1] is 70.5% (inactive); in test [6], 15.7% (active); in test [3] (setting [7]) it was 26.1%; in test [3] (setting [8]) it was 15.7%. Besides, the differential viability (reversal) in test [3] (H69AR cells + 2 uM doxorubicin) is -10.4% (inactive). For the same molecule, the inhibition in test [4] is 1.07% (inactive); in test [5], -4.84% (inactive).
Take `COc1ccc(Br)cc1-c1noc(-c2ccccc2)n1`: the viability is 99% (inactive) in test [1], 78.5% (inactive) in test [6], 79.1% in test [3] (setting [7]) and 78.5% in test [3] (setting [8]). Further, in test [3] (H69AR cells + 2 uM doxorubicin), the differential viability (reversal) was -0.585% (inactive). In addition, the inhibition in test [4] is -3.87% (inactive); in test [5], -4.36% (inactive).
Consider `CCN(CC)S(=O)(=O)c1ccc2[nH]cc(C(=O)NCCC3=CCCCC3)c(=O)c2c1`, for which the viability is 138% (inactive) in test [1], 3.36% (active) in test [6], 44.3% in test [3] (setting [7]) and 3.36% in test [3] (setting [8]). Besides, the differential viability (reversal) in test [3] (H69AR cells + 2 uM doxorubicin) is -40.9% (inactive). Moreover, the inhibition in test [4] was -6.4% (inactive); in test [5], -0.65% (inactive).
Take `COC(=O)c1ccccc1NC(=O)c1ccc(-c2ccccc2F)o1`: the viability was 89% (inactive) in test [1], 53.2% in test [3] (setting [7]) and 60.9% in test [3] (setting [8]). Besides, the differential viability (reversal) in test [3] (H69AR cells + 2 uM doxorubicin) is 7.71% (inactive). The results for the inhibition in test [4] and in test [5] were -8.36% (inactive) and -2.74% (inactive), respectively.
With `Cc1cc(C)c2ccc(N)nc2c1O`, the viability in test [1] was 87.5% (inactive); in test [6] it was 21.4% (active); in test [3] (setting [7]) it was 28.9%; in test [3] (setting [8]) it was 21.4%. Further, the differential viability (reversal) in test [3] (H69AR cells + 2 uM doxorubicin) is -7.52% (inactive). Besides, the inhibition is -1.43% (inactive) in test [4] and -1.48% (inactive) in test [5].
